Source: PubChem BioAssay (National Center for Advancing Translational Sciences (NCATS))
A selection: hits, their analogues and other compounds. The true share with any hit is near 15%.
Pf growth 48h = inhibits P. falciparum growth in the first generation, 48 h; Potency, µM (titrated, usually from 28.7 µM), without a hit: at the top dose activity change, negative = inhibition, usual class: inhibitors; P. falciparum luciferase growth in erythrocytes, 48 h; actives 5.9% (n = 310,000); also: potency is read from the fitted curve at half-maximal effect; % is scaled to controls: 0 for no effect and ±100 for the full control effect
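Compounds are pin-transferred into medium, infected erythrocytes (2% hematocrit, 0.1% parasitemia final) are added, and plates sit one parasite generation at 37 C in 5% CO2. Detection reagent is then added and luminescence measured.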
HCV inhibitor = HCV inhibition; Huh7.5.1 HCVcc-Cre infection, luciferase reporter, 44 h; Potency, µM (highest dose often 41.8 µM), inactives show at the top dose activity change, negative = inhibition, actives largely listed as inhibitors; actives 3.4% (n = 340,000); also: potency is read from the fitted curve at half-maximal effect; % is scaled to controls: 0 for no effect and ±100 for the full control effect
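Antiviral activity was scored by luciferase reporter output from cells infected with HCVcc-Cre (~0.5 moi) in presence of compound, 44 h infection period, cells seeded 1,000/well 4 h prior.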
SARS PLpro yeast-1 = blocks SARS-CoV papain-like protease in a yeast assay. AID 485353. Potency, µM (series often up to 32.9 µM), for inactives: at the highest dose activity, positive = growth rescue, usual class: activators. actives 0.19% (n = 330,000). S. cerevisiae expressing SARS-CoV PLpro, growth rescue; calls by dose curve; also: potency is read from the fitted curve at half-maximal effect; 0% is about no effect; nearly all actives have a fitted effect of over 55% in size
HCMV antiviral = blocks human cytomegalovirus replication | HFF cells, HCMV-luciferase reporter, 72 h; stronger effect = lower value | activity change, negative = inhibition, % at 57.5 µM | actives 4.5% (n = 410,000); in the data active = activity change below about -60%; inconclusive = no clear call, values can overlap the other calls; inactive = above about -39%; also: % is scaled to controls: 0 for no effect and ±100 for the full control effect
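Screen run at 2 compound doses on HFFs infected with reporter HCMV, MOI 1 PFU/cell. Luciferase activity from cell lysates at 72 h post infection gave inhibition relative to buffer-only and Salinomycin wells.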
Sm TGR block = S. mansoni TGR enzyme inhibition; actives 3% (n = 360,000); AID 485364; purified TGR, DTNB reduction, TNB absorbance 405 nm; Potency, µM (top dose mostly 114 µM), inactives show top-dose activity change, negative = inhibition, most hits filed as inhibitors; also: potency is read from the fitted curve at half-maximal effect; % is scaled to controls: 0 for no effect and ±100 for the full control effect; nearly all actives have a fitted effect of over 60% in size
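TGR 20 nM + NADPH 100 uM (dispensed conc.), cpd preinc 15 min RT; start with NADPH (500 uM addition) then DTNB (15 mM addition). Kinetic TNB absorbance, 405 nm filter. Four-parameter Hill fit across titration.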
Pf growth 96h = inhibits malaria parasite growth, 96 h | P. falciparum luciferase reporter growth, 96 h | Potency, µM (top dose mostly 28.7 µM), without a hit: at the highest dose activity change, negative = inhibition, usual class: inhibitors | actives 6.9% (n = 320,000) | AID 504834; also: potency is read from the fitted curve at half-maximal effect; % is scaled to controls: 0 for no effect and ±100 for the full control effect
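Parasite growth measured via integrated firefly luciferase reporter in P. falciparum. Infected erythrocytes at 2% hematocrit, 0.05% parasitemia final were treated 96 hours at 37 C under 5% CO2, and luminescence was read.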
SARS PLpro yeast-2 = Inhibits SARS-CoV PLP in yeast, hit validation; calls only; yeast expressing SARS-CoV PLpro, growth phenotype rescue; actives 19% (n = 1,000); AID 652038; shares compounds with SARS PLpro yeast-1; call rule not given here
An asterisk follows results filed as active. Unless noted, calls follow the shape of the dose curve; as a rule, active = well fitted curve in the direction sought with a large enough effect; inconclusive = small, poorly fitted or top-dose-only effect, or another doubt; inactive = no such curve, though single readings can be large; an effect the other way counts as inactive or inconclusive.

Screening Cn1cnc(S(=O)(=O)N2CCCC(C(=O)NCc3ccc(F)cc3)C2)c1 (configuration not stated) returned HCMV antiviral 14 and Sm TGR block 7%.
`COc1ccc(N2CCN(C3CCCN(C(=O)C4=C(C)OCCO4)C3)CC2)cc1` (configuration not stated) gave Pf growth 48h 5%, HCV inhibitor 24%, SARS PLpro yeast-1 inconclusive, HCMV antiviral 6, Sm TGR block -12%, Pf growth 96h -20% and SARS PLpro yeast-2 inactive.
`CCOc1ccc2nc(SCC(=O)N(CCOC)c3c(N)n(Cc4ccccc4)c(=O)[nH]c3=O)[nH]c2c1` gave Pf growth 48h inconclusive, HCV inhibitor inconclusive, HCMV antiviral 17, Sm TGR block 2% and Pf growth 96h -22%.
COC(=O)[C@@H]1[C@@H](CO)[C@@H]2Cn3c(cccc3=O)[C@H]1N2C was read as HCMV antiviral 5.
Cc1cc(C(=O)N/N=C/c2cc([N+](=O)[O-])ccc2O)c2ccccc2n1 was read as Pf growth 48h 9.3µM*, HCV inhibitor inconclusive, SARS PLpro yeast-1 3.2µM*, HCMV antiviral 90, Sm TGR block -1%, Pf growth 96h inconclusive and SARS PLpro yeast-2 inactive.
For CCOC(=O)c1c(-c2ccc(OC)cc2)csc1/N=C/C1=C(O)CCCC1=O the results were Pf growth 48h -23%, HCV inhibitor inconclusive, SARS PLpro yeast-1 inconclusive, HCMV antiviral 2, Sm TGR block -8%, Pf growth 96h inconclusive and SARS PLpro yeast-2 inactive.
O=C(c1ccccc1)N1CCN(C(=O)N2CCOCC2)CC1 was read as HCV inhibitor 13%, SARS PLpro yeast-1 inconclusive, HCMV antiviral 57, Sm TGR block -2% and SARS PLpro yeast-2 inactive.
For Cc1cc(C(=O)N/N=C/c2cc(Br)cc([N+](=O)[O-])c2O)c2ccccc2n1 the results were Pf growth 48h 5%, HCV inhibitor 12%, SARS PLpro yeast-1 1.8µM*, HCMV antiviral -38, Sm TGR block -19%, Pf growth 96h -16% and SARS PLpro yeast-2 inactive.
For CC(C)OCCCn1c(SCC(=O)N2CCc3ccccc32)nc2ccccc2c1=O the results were Pf growth 48h inconclusive, HCV inhibitor -14%, SARS PLpro yeast-1 0%, HCMV antiviral inconclusive, Sm TGR block 1% and Pf growth 96h inconclusive.
For O=C(NC(c1ccc2c(c1)OCO2)c1ccccn1)C1CCN(CCOc2ccccc2)CC1 (configuration not stated) the results were HCMV antiviral -37.
For Clc1ccc2nc(-c3ccccc3)c(CC3CCCCC3)n2c1 the results were HCMV antiviral -3.
Screening CC(C)(C)n1nc2c(c1NC(=O)C1CC(=O)N(c3ccc(Cl)cc3)C1)CS(=O)(=O)C2 (configuration not stated) returned Pf growth 48h -15%, HCV inhibitor 8%, SARS PLpro yeast-1 -2%, HCMV antiviral -15, Sm TGR block -15% and Pf growth 96h inconclusive.
NC(=S)N/N=C/c1ccccc1OCc1cccc(Cl)c1 was read as Pf growth 48h 13µM*, HCV inhibitor 11µM*, SARS PLpro yeast-1 16µM*, Sm TGR block 4%, Pf growth 96h 9.3µM* and SARS PLpro yeast-2 inconclusive.
Screening Nc1[nH]c(C(=O)c2ccccc2)c(-c2ccc(C(F)(F)F)cc2)c1C(=O)NCc1ccc(Cl)cc1Cl returned HCMV antiviral -10.
